Reference: PubChem BioAssay (NCI)
Compounds without any hit were thinned out: in the full panel of roughly 83,000, 20% have a hit.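 96-well plates, one dose, 48 hours. Percent growth reported; active if below 10.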 Unmarked numbers belong to inactive results. The source made the active and inactive calls.

Experiments:
Assay in all cases: NCI-60 one-dose screen, 48 h (100 = growth as untreated, 0 = no growth, -100 = all killed)
Conditions in all cases: 10 µM unless noted
DU-145 prostate = tested on: DU-145 prostate
K-562 leukemia = tested on: K-562 leukemia
MALME-3M melanoma = tested on: MALME-3M melanoma
MDA-MB-231 breast = tested on: MDA-MB-231 breast
RXF 393 renal = tested on: RXF 393 renal
SF-268 CNS = tested on: SF-268 CNS
SF-295 CNS = tested on: SF-295 CNS
SF-539 CNS = tested on: SF-539 CNS
UACC-257 melanoma = tested on: UACC-257 melanoma
M14 melanoma = tested on: M14 melanoma
HCT-15 colon = tested on: HCT-15 colon
HT29 colon = tested on: HT29 colon
SNB-75 CNS = tested on: SNB-75 CNS
SNB-19 CNS = tested on: SNB-19 CNS
U251 CNS = tested on: U251 CNS
PC-3 prostate = tested on: PC-3 prostate
SK-MEL-5 melanoma = tested on: SK-MEL-5 melanoma
UACC-62 melanoma = tested on: UACC-62 melanoma
LOX IMVI melanoma = tested on: LOX IMVI melanoma
SK-MEL-28 melanoma = tested on: SK-MEL-28 melanoma

SMILES | growth (DU-145 prostate) | growth (K-562 leukemia) | growth (MALME-3M melanoma) | growth (MDA-MB-231 breast) | growth (RXF 393 renal) | growth (SF-268 CNS) | growth (SF-295 CNS) | growth (SF-539 CNS) | growth (UACC-257 melanoma) | growth (M14 melanoma) | growth (HCT-15 colon) | growth (HT29 colon) | growth (SNB-75 CNS) | growth (SNB-19 CNS) | growth (U251 CNS) | growth (PC-3 prostate) | growth (SK-MEL-5 melanoma) | growth (UACC-62 melanoma) | growth (LOX IMVI melanoma) | growth (SK-MEL-28 melanoma)
COc1cc(Cl)cc(-c2nn(C(=O)NS(=O)(=O)c3ccccc3)cc2-c2ccncc2)c1 | 82.5% | 86.3% | 96.4% | 62.6% | 79.2% | 81.1% | 97.9% | 48.2% | 110% | 86.4% | 111% | 41.1% | 3.59% (active) | 105% | 81.5% | 91.4% | 93.3% | 82.7% | 59.1% | 98.7%
Oc1cc(Nc2ccnc3cc(Cl)ccc23)c2ncccc2c1 | 58.4% | 76.6% | 52% | 14.8% | 68.6% | 73.8% | 108% | 93.9% | 82.2% | 75.8% | 82% | 109% | 53.2% | 78.4% | 77.1% | 59.1% | 79.2% | 81.4% | 72.7% | 81.5%
NC(=O)c1c(NC(=O)COC(=O)Cc2ccccc2F)sc2c1CCC2 | 104% | 139% | 109% | 101% | 109% | 99.6% | 129% | 94.9% | 4.15% (active) | 105% | 104% | 117% | 106% | 86.6% | 101% | 100% | 91.1% | 97% | 110% | 97.2%
COCc1nc2ccccc2[nH]1 | 113% | 99% | 98.7% | 100% | 117% | 108% | 95.1% | 92.8% | 104% | 100% | 97.7% | 104% | 95.8% | 101% | 98.3% | 104% | 99.5% | 99.1% | 99.3% | 98.8%
Cn1cc(-c2noc(-c3cn(C)c4ncccc34)n2)c2cc(Cl)ccc21 | 103% | 87.4% | 90.7% | 70.4% | 121% | 82.9% | 99.2% | 56.6% | 103% | 91.6% | 92.8% | 83.1% | 101% | 100% | 95.6% | 89.3% | 94.7% | 93.1% | 93.4% | 93%
CCOC(=O)Nc1ccc2c(c1)/C(=N\NC(=S)NC)c1ccccc1-2 | 88.9% | 77.2% | 115% | 65% | 7.59% (active) | 101% | 46.8% | 71.4% | 107% | 78.2% | 66.7% | 88% | 96.2% | 71.8% | 62% | 81.8% | 73.5% | 71.9% | 67.1% | 82.7%
COC(=O)[C@H](CC(C)C)NC(=O)NC(=O)NC(=O)CI | 109% | 2.16% (active) | -57% (active) | 33.4% | 64.1% | 85% | 88.8% | 77.2% | 98.2% | 63.5% | -36% (active) | -43.2% (active) | 102% | 92% | 90.6% | 78.3% | 92.6% | 86.4% | -78.6% (active) | 89.6%
C=C(C)[C@@H]1CC[C@]2(COCCC#N)CC[C@]3(C)[C@H](CC[C@@H]4[C@@](C)(CCCNCCC#N)[C@H](C(=C)C)CC[C@]43C)[C@@H]12 | 46.4% [100 µM] | 7.57% [100 µM] (active) | -47.8% [100 µM] (active) | 13.9% [100 µM] | -11.8% [100 µM] (active) | 53% [100 µM] | 65.2% [100 µM] | -20% [100 µM] (active) | 27.6% [100 µM] | 32.4% [100 µM] | 35.7% [100 µM] | 2.94% [100 µM] (active) | 40.8% [100 µM] | 59% [100 µM] | 5.95% [100 µM] (active) | 20.1% [100 µM] | 2.58% [100 µM] (active) | 29.8% [100 µM] | -74.4% [100 µM] (active) | -37.3% [100 µM] (active)
O=C(Nc1ccc(Oc2ccc(F)cc2)c(Cl)c1)c1cnccn1 | 79.5% | 21.1% | 70.1% | 58.7% | 72.3% | 72.2% | 72.9% | 67.1% | 79.8% | 92.4% | 47.7% | 23.7% | 47.7% | 63.7% | 38.2% | 76% | 49.5% | 50.3% | 51.5% | 76.9%
C[n+]1cccc(NC(=O)c2ccc3ccc4ccc(C(=O)Nc5ccc[n+](C)c5)nc4c3n2)c1 | 9.79% (active) | 35.8% | 81.4% | 33.2% | 33% | 53.3% | 5.59% (active) | 37.7% | 94.4% | 53.6% | 61.2% | 34.2% | 12.8% | 14.3% | 13% | 55.3% | 1.98% (active) | -54.4% (active) | 64.5% | 31.2%
Nc1nnc(CSc2nnc3n(Cc4ccccc4)c(=O)c4c5c(sc4n23)CCCC5)s1 | 110% | 64.1% | 116% | 76.5% | 93.2% | 41.2% | 276% | 105% | 98.5% | 104% | 90.4% | 102% | 98.7% | 100% | 93.2% | 90.6% | 105% | 82.1% | 86% | 122%
N#C/C(C(=O)c1ccccc1)=C1/C(=O)Nc2ccc(Br)cc21 | 108% | 91.3% | 96.7% | 95.5% | 111% | 103% | 100% | 94.7% | 97.9% | 107% | 107% | 113% | 70.5% | 98.6% | 106% | 96.4% | 95.5% | 92.5% | 103% | 105%
CCCN1CC(c2ccc(OC)c(OC)c2)=C(c2cn(C(=O)OCC)c3ccccc23)C1=O | 71.9% | 13.3% | 51.6% | 43.3% | -0.611% (active) | 58.2% | 32.4% | 28.1% | 90.1% | 70.4% | 25.9% | 14.5% | -14.1% (active) | 50.3% | 46.7% | 32.4% | 22.9% | 18.3% | 49.6% | 73.1%
CC(C)=CCC[C@](C)(O)[C@H]1CC[C@]2(C)[C@@H]1CC[C@@H]1[C@@]3(C)CC/C(=N/O)C(C)(C)[C@@H]3CC[C@]12C | -15.4% [100 µM] (active) | 10.9% [100 µM] | -69.7% [100 µM] (active) | -34.2% [100 µM] (active) | -32.5% [100 µM] (active) | 11.5% [100 µM] | -66.5% [100 µM] (active) | -53.9% [100 µM] (active) | 19.8% [100 µM] | -13.6% [100 µM] (active) | 29.7% [100 µM] | -43.5% [100 µM] (active) | -38.8% [100 µM] (active) | -28.8% [100 µM] (active) | -81.5% [100 µM] (active) | -52.1% [100 µM] (active) | -45.3% [100 µM] (active) | -59.2% [100 µM] (active) | -9.59% [100 µM] (active) | -36.1% [100 µM] (active)
